From PubChem BioAssay
Only some compounds are listed: those with a hit (about 3.3% of all), similar ones and a draw of the others.
LmPK inh = blocks Leishmania mexicana pyruvate kinase activity; purified LmPK, Kinase-Glo ATP luminescence, 1 h; Potency, µM (doses to about 57.5 µM), most hits filed as inhibitors; actives 0.37% (n = 290,000); AID 1721
Target sequence (Q27686 whole entry, looked up): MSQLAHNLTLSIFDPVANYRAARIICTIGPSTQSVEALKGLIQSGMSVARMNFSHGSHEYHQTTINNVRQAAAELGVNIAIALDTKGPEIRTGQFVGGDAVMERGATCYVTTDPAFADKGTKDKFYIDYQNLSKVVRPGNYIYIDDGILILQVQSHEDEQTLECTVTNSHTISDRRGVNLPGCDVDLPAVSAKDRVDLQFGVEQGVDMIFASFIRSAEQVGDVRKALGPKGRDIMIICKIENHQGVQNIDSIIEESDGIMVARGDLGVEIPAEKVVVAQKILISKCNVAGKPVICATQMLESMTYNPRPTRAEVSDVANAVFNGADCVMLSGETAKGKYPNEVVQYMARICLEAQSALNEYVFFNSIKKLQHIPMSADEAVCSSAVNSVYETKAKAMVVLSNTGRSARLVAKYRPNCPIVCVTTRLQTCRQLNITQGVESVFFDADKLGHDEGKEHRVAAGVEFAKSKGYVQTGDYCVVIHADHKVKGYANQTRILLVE
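Screened at intermediate enzyme activity to detect both inhibitors and activators: LmPK at 0.1 nM, with a 0.5 nM enzyme column as activation reference. PEP 0.5 mM, ADP 0.1 mM; ATP detected by luminescence after 1 h.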
RE007 growth inh = less growth of the S. pombe RE007 Vpr strain; AID 651644; Potency, µM (doses to about 92.2 µM), actives largely listed as inhibitors; S. pombe RE007 Vpr strain, BacTiter-Glo ATP luminescence, 24 h; actives 0.21% (n = 360,000); active = well fitted falling curve with a large enough effect; inconclusive = small, poorly fitted or top-dose-only effect; inactive = no such curve, though single readings can be large or run the other way; note: nearly all actives have a fitted effect of over 50% in size
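Fission yeast RE007 carrying one integrated HIV-1 vpr copy, seeded at OD 0.01 in PMG+AL medium with 23 nL pinned compound. Grown 24 h at 30 degrees; viability read by BacTiter-Glo luminescence after 5 min.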
Giardia FBPA inh = blocks Giardia fructose-bisphosphate aldolase activity; A8B2U2; purified Giardia FBPA; Potency, µM (titrated, usually from 59.6 µM), most hits filed as inhibitors; actives 0.71% (n = 290,000); AID 2451; note: nearly all actives have a fitted effect of over 55% in size
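Giardia FBPA (40 nM reagent) was preincubated 10 min at RT with compound (up to 57.5 uM final), then substrate plus GAPDH/TPI/NAD/arsenate coupling system with diaphorase/resazurin was added; resorufin fluorescence (525/598 nm) was read after 20 min.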
Sm TGR block = blocks Schistosoma mansoni thioredoxin glutathione reductase; Q962Y6; purified TGR, DTNB reduction, TNB absorbance 405 nm; Potency, µM (top dose mostly 114 µM), actives largely listed as inhibitors; actives 3% (n = 360,000); AID 485364; note: nearly all actives have a fitted effect of over 60% in size
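TGR 20 nM + NADPH 100 uM (dispensed conc.), cpd preinc 15 min RT; start with NADPH (500 uM addition) then DTNB (15 mM addition). Kinetic TNB absorbance, 405 nm filter. Four-parameter Hill fit across titration.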
TbPYK inhibitor = blocks Trypanosoma brucei pyruvate kinase; TbPYK enzyme, Kinase-Glo Plus ATP luminescence, 45 min; actives 0.12% (n = 410,000); Potency, µM (titrated, usually from 76.8 µM), most hits filed as inhibitors; note: nearly all actives have a fitted effect of over 50% in size
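Luminescent Kinase-Glo Plus end-point after 45 min room-temperature reaction of T. brucei pyruvate kinase started with 130 uM ADP (final). Buffer TEA 50 mM pH 7.2 with KCl, MgCl2, BSA, Tween-20; titration-based qHTS with fitted concentration-effect curves.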
Each line names hits and unclear results; the compound was inactive in the other large screens. Unless noted, calls come from the whole dose curve; as a rule, active = well fitted curve in the direction sought with a large enough effect; inconclusive = small, poorly fitted or top-dose-only effect, or another doubt; inactive = no such curve, though single readings can be large; an effect the other way counts as inactive or inconclusive.

O=C(c1ccc2c3c(cccc13)CC2)C1CCCN(C(=O)c2ccc(=O)[nH]c2)C1 (stereo unspecified)	Sm TGR block 39.8µM
CN(Cc1cnccn1)C(=O)CC1C(=O)NCCN1CC(c1ccccc1)c1ccccc1 (stereo unspecified)	Sm TGR block 44.7µM
CC1(C)CC(=O)C(C(C#Cc2ccccc2)C2=C(O)CC(C)(C)CC2=O)=C(O)C1	Sm TGR block 4µM, TbPYK inhibitor inconclusive (no result: Giardia FBPA inh)
CCOC(=O)c1ccc(NC(=O)Cn2nnc(-c3ccccc3F)n2)cc1	none
Cc1ccccc1-n1c(=O)/c(=C\c2ccco2)s/c1=C(/C#N)C(=O)Nc1ccccc1	none
COc1ccc(NC(=S)Nc2ccc(C)c(S(=O)(=O)N3CCCCC3)c2)cc1	none (no result: RE007 growth inh, TbPYK inhibitor)
COc1ccc(N2C(=O)CC(NC3CC3)C2=O)cc1 (stereo unspecified)	none
COc1ccc2c(=O)c3c(=O)n(Cc4ccco4)c(-c4ccccc4)nc3oc2c1	Sm TGR block 32µM
Cc1ccc(-n2nnc3c(=O)n(CC(=O)NCc4ccco4)cnc32)cc1	none
N/C(Cn1cncn1)=N\NC(=O)C(=O)Nc1ccc(Cl)cc1Cl	none
O=C(O)c1cc(-c2ccco2)[nH]n1	Giardia FBPA inh inconclusive, Sm TGR block 50µM
Cc1cccc(N2C(=O)CSC23C(=O)N(Cc2cccc(F)c2)c2ccccc23)c1 (stereo unspecified)	none (no result: LmPK inh, RE007 growth inh, Giardia FBPA inh)
CCCC(C)C(=O)OCC(=O)Nc1ccc(Br)cc1 (stereo unspecified)	Sm TGR block 45µM (no result: RE007 growth inh, TbPYK inhibitor)
COc1cccc(-c2cc(NCc3ccccc3)ncn2)c1	none (no result: LmPK inh, RE007 growth inh, Sm TGR block, TbPYK inhibitor)
COc1cc(NC(=O)Cn2cnc(S(=O)(=O)N3CCCCC3)c2)cc(OC)c1OC	none (no result: Giardia FBPA inh)
COc1ccc(C)cc1NC(=O)CCNC(=O)c1ccco1	none (no result: Giardia FBPA inh)
CCOC(=O)c1sc(N/N=C/c2ccccc2)nc1C	TbPYK inhibitor inconclusive
CNC(=O)COC(=O)c1cc(-c2ccco2)nc2ccccc12	Giardia FBPA inh inconclusive, Sm TGR block 2.8µM
Cc1nc(NC(=O)C2CC2)sc1C(=O)N(C)C	none (no result: TbPYK inhibitor)
O=C(O)c1cc(N=Nc2c(O)ccc3ccccc23)cc(C(=O)O)c1	LmPK inh inconclusive, TbPYK inhibitor 13µM
CCOC(=O)c1c(-c2ccc(C)o2)csc1N	Giardia FBPA inh inconclusive
CC(C)(C)C(=O)/C(=C/c1ccc(Cl)cc1)n1cncn1	Sm TGR block inconclusive
O=c1cc(-c2ccccc2)oc2cc(O)c(O)cc12	none (no result: LmPK inh, RE007 growth inh, Sm TGR block, TbPYK inhibitor)
COc1ccc(Cn2c(-c3ccc(OC)cc3)nc3c(c(=O)c4ccccc4n3C)c2=O)cc1	none (no result: RE007 growth inh, TbPYK inhibitor)
CC(=O)Nc1ccc(/C=N/NC(=O)c2cc(-c3ccco3)nc3ccccc23)cc1	Sm TGR block 14µM
CC(C)(C)n1nnnc1C1c2ccccc2C(=O)N1CCc1c[nH]c2ccccc12 (stereo unspecified)	none (no result: LmPK inh, Giardia FBPA inh, Sm TGR block)
Nc1c(O)ccc2c1C(=O)c1ccccc1C2=O	LmPK inh 14µM, RE007 growth inh inconclusive, Giardia FBPA inh inconclusive, TbPYK inhibitor inconclusive
C[C@H]1CN([C@@H](C)CO)C(=O)CCCn2cc(nn2)CO[C@@H]1CN(C)C(=O)Nc1ccc(N2CCCCC2)cc1	none (no result: LmPK inh, Giardia FBPA inh, Sm TGR block)
O=C(CN(CC1CCCO1)C(=O)CCC(=O)Nc1ccccn1)NCC1CCCO1 (stereo unspecified)	none
Cc1ccc(N2CC(C(=O)Nc3cccnc3)CC2=O)cc1 (stereo unspecified)	none
C=CCn1c(O)c(C(CC)=NCCN2CCN(C(=S)NC)CC2)c(=O)[nH]c1=O	none
O=C(NC1CCCC1)c1sc(=S)n2c1[nH]c(=O)c1ccccc12	LmPK inh 22.4µM
COCC(C)n1c(COc2ccccc2F)nnc1SCC(=O)Nc1oc(C)c2c(C)n[nH]c(=O)c12 (stereo unspecified)	Sm TGR block 25µM, TbPYK inhibitor inconclusive (no result: LmPK inh, Giardia FBPA inh)
CCc1nc(SCC(=O)N2CCC(C)CC2)c2c(=O)n(C)c(=O)n(C)c2n1	none
COc1ccccc1C(=O)N/C(=C/c1ccco1)C(=O)Nc1cccc(C(=O)O)c1	Sm TGR block 50µM, TbPYK inhibitor inconclusive
CCn1c(-c2c(Cl)c(C)nn2C)n[nH]c1=S	Giardia FBPA inh inconclusive, Sm TGR block inconclusive, TbPYK inhibitor inconclusive
O=C(C1CCN(c2nc3nonc3nc2N2CCCCC2)CC1)N1CCOCC1	Sm TGR block inconclusive
Oc1csc(Cc2nc(-c3ccc4ccccc4c3)cs2)n1	none
Cc1ccc(S(=O)(=O)CCC(=O)NCc2ccccc2)cc1	none
O=C(CSc1nnc(-c2cc3ccccc3cc2O)n1Cc1ccco1)c1ccc(F)cc1	none
Cc1ccc(NC(=O)CCC(=O)c2cccs2)nc1	Sm TGR block 50µM (no result: LmPK inh, Giardia FBPA inh)
CCc1ccccc1NC(=O)CNC(=O)c1ccc(S(=O)(=O)NCc2ccco2)cc1	none (no result: LmPK inh, Giardia FBPA inh, Sm TGR block)
O=C1CCCC(O)=C1C(C#Cc1ccccc1)C1=C(O)CCCC1=O	LmPK inh inconclusive, RE007 growth inh inconclusive, Sm TGR block 3.2µM, TbPYK inhibitor inconclusive
Cc1cc(=O)oc2c(CN3CCCC3)c(O)ccc12	none
Cc1csc(NC(=O)CCS(=O)(=O)c2ccc(Br)cc2)n1	Sm TGR block 3.5µM
COc1cc(NC(=O)Cn2ncc(Cl)c(Cl)c2=O)c(C)cc1[N+](=O)[O-]	Sm TGR block 40µM
Cc1cc(=O)oc2c(O)c(O)ccc12	Giardia FBPA inh 7.1µM (no result: LmPK inh, Sm TGR block)
CCN=C1S/C(=C\c2cn(C(C)=O)nc2-c2ccccc2)C(=O)N1CC	none
O=C(CSc1nnc(-c2cccnc2)n1-c1ccccc1)N1CCN(c2ccc(F)cc2)CC1	none
NC(=O)c1ccc(NC(=O)c2cnc3ccccc3n2)cc1	none
OC(c1ccccc1)(c1nc(-c2cccc(C(F)(F)F)c2)cs1)C(F)(F)F (stereo unspecified)	RE007 growth inh 28.2µM (no result: LmPK inh, Giardia FBPA inh, Sm TGR block)
CC(C)(C)C(=O)C(Cl)C(=O)Nc1ccccc1 (stereo unspecified)	Sm TGR block 22µM
O=C(/C=C/c1ccco1)NCCc1ccccc1	Sm TGR block 7.9µM
CC(O)(c1cccc(F)c1)c1nc(-c2cccc(C(F)(F)F)c2)cs1 (stereo unspecified)	RE007 growth inh 35.5µM (no result: LmPK inh, Giardia FBPA inh, Sm TGR block)
Cc1nn(-c2ccccc2)c2nc(C(Cl)(Cl)Cl)[nH]c(=O)c12	Sm TGR block 13µM
CCC(C)NC(=O)C1CCC(=O)N(c2cc(OC)c(OC)c(OC)c2)C1c1ccc(OC)cc1 (stereo unspecified)	none
